Compound activity deposited in PubChem BioAssay by National Center for Advancing Translational Sciences (NCATS).
Pf growth 48h – P. falciparum growth inhibition at 48 hours (one generation) | P. falciparum luciferase growth in erythrocytes, 48 h | Potency, µM (series often up to 28.7 µM), most hits filed as inhibitors | hit rate 5.9% among 310,000 | AID 504832; active = well fitted inhibition curve with a large enough effect; inconclusive = small, poorly fitted or top-dose-only effect, or another doubt; inactive = no such curve, though single readings can be large or run the other way
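In quantitative HTS format, infected erythrocytes bearing luciferase-reporter parasites were treated for a single generation at 37 C. Luminescence after adding detection reagent served as the growth measure.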
Pf growth 96h – inhibits malaria parasite growth, 96 h; P. falciparum luciferase reporter growth, 96 h; hit rate 6.9% among 320,000; Potency, µM (highest dose often 28.7 µM), actives largely listed as inhibitors; AID 504834; active = well fitted inhibition curve with a large enough effect; inconclusive = small, poorly fitted or top-dose-only effect, or another doubt; inactive = no such curve, though single readings can be large or run the other way
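Infected RBCs, 2% Hct / 0.05% parasitemia final; luciferase-reporter P. falciparum; cpd 96 h, 37 C, 5% CO2; luciferase detection reagent; luminescence.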
SARS PLpro yeast – inhibitors of SARS-CoV papain-like protease in yeast; S. cerevisiae expressing SARS-CoV PLpro, growth rescue; Potency, µM (series often up to 32.9 µM), most hits filed as activators; hit rate 0.19% among 330,000; AID 485353; also: nearly all actives have a fitted effect of over 55% in size
NS1 function inh – blocks influenza NS1 protein function; Potency, µM (top dose mostly 46.1 µM); hit rate 0.4% among 270,000; AID 2326; also: actives are rising curves; nearly all actives have a fitted effect of over 50% in size
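In this qHTS, NS1 from influenza A is expressed in budding yeast, where it slows growth. Cells are switched from glucose to 2% galactose medium (pH 6.0, -URA), treated with compound, and growth recovery is read at OD600.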
Each line names hits and unclear results; the compound was inactive in the other large screens. This is a sample that favours compounds with a hit; in the whole collection about 10% have one here. Unless noted, calls follow the shape of the full dose curve.

CCn1c(C(=O)O)c(CC(=O)Nc2cccc(C(F)(F)F)c2)c2ccccc21	Pf growth 96h 0.738µM
Cn1c(=O)c2c(nc(NCC3CCCC(CN)C3)n2Cc2ccc(Cl)cc2Cl)n(C)c1=O (stereo unspecified)	Pf growth 48h 2.94µM, Pf growth 96h 2.94µM
O=C(c1cc(C2CC2)nc2ccc(Br)cc12)N1N=C(C(F)F)CC1(O)C(F)F (stereo unspecified)	Pf growth 48h inconclusive, Pf growth 96h 9.28µM
CCC(=O)c1cn(/C(=C\C(=O)OC(C)(C)C)CCC(OC)OC)cc1CC	Pf growth 48h inconclusive, Pf growth 96h inconclusive (no result: NS1 function inh)
COC(=O)CC(=O)CSc1nc(C)cc(C)c1C#N	Pf growth 96h 8.3µM
c1ccc(C2CCCN(Cc3nc(CC4CC4)no3)CC2)cc1 (stereo unspecified)	Pf growth 48h inconclusive
CC(C)(C)N1C(=O)c2ccc(C(=O)Nc3ccc(C(=O)O)cc3)cc2C1=O	Pf growth 96h 9.3µM
CCCCCCC(=O)Nc1nc(C)c(-c2csc(Nc3ccccc3OC)n2)s1	Pf growth 48h inconclusive, Pf growth 96h 3.7µM
NC(=O)c1ccccc1NC(=O)/C=C/c1c(Cl)cccc1Cl	Pf growth 96h 13.1µM
O=C(NCC1CCCO1)c1ccc(/C=N/O)nc1 (stereo unspecified)	Pf growth 96h 15µM
COc1ccc(N2CCN(C(c3cc(OC)ccc3OC)c3nnnn3CC3CCCO3)CC2)cc1 (stereo unspecified)	Pf growth 48h inconclusive
O=C(NCC1CCCO1)c1ccc(Br)c(S(=O)(=O)N2CCOCC2)c1 (stereo unspecified)	Pf growth 48h inconclusive, Pf growth 96h 1.3µM (no result: NS1 function inh)
Cc1cccc(-n2c(=O)c3c4c(sc3n3c(=S)[nH]nc23)CCC4)c1	none (no result: NS1 function inh)
Cc1noc(C)c1CN(C(=S)NC1CC2CCC1C2)c1ccccc1 (stereo unspecified)	Pf growth 48h 12µM (no result: NS1 function inh)
C=CCCC(=O)NC1CC(C)(C)Cc2c1cnn2-c1ccc(OC)cc1 (stereo unspecified)	Pf growth 96h inconclusive
CNC[C@H](O)c1ccc(O)c(O)c1	none
O=C(COC(=O)c1ccc(O)cc1)c1ccc(S(=O)(=O)N2CCCCC2)cc1	Pf growth 48h 2.9µM, Pf growth 96h inconclusive (no result: NS1 function inh)
Cc1ccc(OCC(=O)NC2CCCC2)c(C)c1	Pf growth 96h 0.93µM
Nc1nc(SCc2ccc([N+](=O)[O-])cc2)nc2nc3c(cc12)CCCC3	Pf growth 48h inconclusive, Pf growth 96h 1.5µM
CCOc1ccc(N2CC(C(=O)NCC(=O)Nc3ccc(F)c(F)c3F)CC2=O)cc1 (stereo unspecified)	none (no result: NS1 function inh)
O=C(CN(Cc1ccccc1)C(=O)CCC(=O)Nc1nccs1)NCC1CCCO1 (stereo unspecified)	none
O=C(CSc1nnc(-c2ccc(Br)o2)n1Cc1ccccc1)c1ccccc1F	Pf growth 48h 9.3µM, Pf growth 96h inconclusive
COC(=O)c1c(C(=O)OC)c(-c2cccc(F)c2)n2c1CS(=O)C2 (stereo unspecified)	none
CC(O)C(NS(=O)(=O)c1ccc(Cl)cc1)C(=O)OCC(=O)c1c[nH]c2ccccc12 (stereo unspecified)	none
CC(=O)c1cc(CN2CCN(C3CCCCC3)C(CCO)C2)cs1 (stereo unspecified)	none
COc1cc(-c2nnc(SCC(=O)c3ccccc3)o2)cc(OC)c1OC	none
Cc1ccc(CCN2CC(C(=O)NCCN(C)C)CC2=O)cc1 (stereo unspecified)	none
Oc1cc(NCc2ccccc2)cc2cccnc12	Pf growth 48h 1.9µM, Pf growth 96h 2.6µM (no result: NS1 function inh)
CC1=C(C(=O)OCc2ccccc2)C(c2ccccc2Br)NC(=O)N1 (stereo unspecified)	none
COc1ccc(S(=O)(=O)N2CCN(CC(=O)NC(Cc3ccccc3)C(C)=O)CC2)cc1 (stereo unspecified)	none (no result: Pf growth 48h, Pf growth 96h, NS1 function inh)
COC(=O)c1cc(-c2ccc3c(c2)OCO3)nc2ccccc12	Pf growth 96h 0.415µM
CCN(C(=O)c1ccccc1)c1ccc([N+](=O)[O-])cc1	Pf growth 48h inconclusive, Pf growth 96h 8.28µM
O=S(=O)(NCc1csc(-c2cccnc2)n1)c1ccc2c(c1)OCCO2	Pf growth 96h 2.9µM
O=C(/C=C/c1ccccc1)NC(NC(=S)Nc1ccc(Cl)cc1)C(Cl)(Cl)Cl (stereo unspecified)	Pf growth 48h 6.6µM
CSc1ccccc1NC(=O)CN(C)CC(=O)c1c(C)[nH]c2ccccc12	Pf growth 48h 4.1µM, Pf growth 96h inconclusive (no result: NS1 function inh)
COc1cc2c(cc1OC)CN(C(=O)/C=C/c1ccc(F)cc1)CC2	Pf growth 48h inconclusive, Pf growth 96h inconclusive
